The list is not random: actives were taken first. Their share in the collection is about 4.2%.
GDH-TPI counter: counter-screen for M. tuberculosis FBA inhibitors: GDH-TPI coupled enzymes. AID 588335. GDH-TPI coupled enzyme counterscreen, NADH absorbance. inhibition, % at 4.8 µM. 360,000 tested, 1.2% active
Mtb betalactam: beta-lactam sensitization of Mtb H37Rv. inhibition, % at 25 µM. 330,000 tested, 0.27% active. M. tuberculosis H37Rv growth with meropenem, percent inhibition; call rule not given here;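 note: growth measured after seven days incubation then overnight dye step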
RecA splice inh: Mtb RecA intein splicing inhibition; cell-free RecA intein splicing, fluorescence; inhibition, % (test concentration not listed); 290,000 tested, 0.75% active; P9WHJ3; in the data active = inhibition above about 30%
CCHF vOTU inh: blocks the CCHF virus ovarian tumor domain protease. CCHFV vOTU protease, Pep-AMC fluorescence. inhibition, % at 11.5 µM. AID 651958. 370,000 tested, 0.55% active
FBA Mtb inh: inhibits M. tuberculosis FBA enzyme | P9WQA3 | purified M. tuberculosis FBA, fluorescence read-out | inhibition, % at 1 µM | 360,000 tested, 2.3% active; in the data active = inhibition above about 27%
Target sequence (P9WQA3 whole entry, looked up): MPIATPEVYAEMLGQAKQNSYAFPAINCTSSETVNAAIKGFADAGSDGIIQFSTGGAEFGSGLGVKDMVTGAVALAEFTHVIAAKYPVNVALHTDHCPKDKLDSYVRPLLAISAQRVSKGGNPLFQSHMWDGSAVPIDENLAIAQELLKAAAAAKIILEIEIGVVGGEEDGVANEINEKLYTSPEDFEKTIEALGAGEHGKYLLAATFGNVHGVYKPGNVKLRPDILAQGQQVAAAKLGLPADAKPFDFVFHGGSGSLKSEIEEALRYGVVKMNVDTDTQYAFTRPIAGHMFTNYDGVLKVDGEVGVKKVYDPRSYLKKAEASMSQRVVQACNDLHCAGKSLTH
Numbers stand for hits; - = inactive; . = no result given; + = active, no number. Cut-off read from the data, not from the text of the source, unless noted: active = inhibition above about 30%; inactive = the rest.

SMILES | GDH-TPI counter | Mtb betalactam | RecA splice inh | CCHF vOTU inh | FBA Mtb inh
COc1ccc(-n2c(C)cc(/C=C3\C(=N)N4N=C(CC(=O)N5CCOCC5)SC4=NC3=O)c2C)cc1 | 45.7 | - | - | - | -
CN(C)/C=C/C(=O)c1ccccc1 | 49 | - | - | - | -
CCOC(=O)CCc1c(C)c2ccc(OCc3ccc([N+](=O)[O-])cc3)cc2oc1=O | - | - | - | - | -
N#Cc1ccccc1NC(=O)Nc1ccccc1 | - | - | - | - | 49.6
COCCCN1C(=O)[C@H](CC(=O)N2CCSCC2)[C@]2(C(=O)OC)CCCCC=C12 | . | . | . | - | .
COc1cccc(C2=CC(c3ccccc3)n3ncnc3N2)c1 (stereo not given) | . | - | - | . | .
O=C(/C=C/c1ccc2c(c1)OCO2)Nc1nc(-c2ccccc2)cs1 | 46 | - | - | - | -
CCCN(CC1CC1)c1c2c(nc3ncnn13)CCCC2 | . | . | . | - | .
O=C(N/N=C/C=C/c1ccco1)/C(=C/c1ccccc1)NC(=O)c1ccccc1 | 37.5 | - | - | - | -
O=S1(=O)C=CCN1Cc1cn(Cc2ccc(F)cc2)nn1 | . | . | . | - | .
Cc1ccc(NC(=O)OC[C@@H]2CSCCS(=O)(=O)N2)cc1 | . | . | . | - | .
COc1ccc(C(=O)/C=C/N(C)C)cc1OC | 34 | - | - | - | -
C(=N\Nc1cc(N2CCCCC2)ncn1)/c1ccco1 | 42 | - | - | - | -
COc1ccc(C(=O)/C=C/N(C)C)cc1 | 45 | - | - | - | -
C=CCN1C[C@@H](COCc2ccccc2)Oc2cccc(F)c2S1(=O)=O | . | . | . | - | .
CC1(C)CC(=O)C=C(c2ccc3[nH]ccc3c2)C1 | 34 | - | - | - | -
Cc1ccc2nc(-c3ccc(SCC(=O)N4CCc5ccccc54)nc3)[nH]c2c1 | - | - | - | - | -
CN(C)c1ccc(/C=C2\C(=O)NC(=O)N(CCc3ccc(F)cc3)C2=O)cc1 | 46.9 | - | - | - | -
O=C(/C=C/c1ccccc1)NC(=S)NNC(=O)c1cccnc1 | - | - | - | - | -
O=C(/C=C\c1ccco1)Nc1nc(-c2ccc3ccccc3c2)cs1 | 36 | - | - | - | -
CC(C)C[C@@H]1COc2cc(Br)ccc2S(=O)(=O)N1Cc1cn(CC2CCCCC2)nn1 | . | . | . | - | .
COc1ccc2cc(C(=O)NCc3ccccc3)c(=Nc3ccc(C(=O)O)cc3)oc2c1 | - | - | - | - | -
CC(=O)Oc1cc2c(cc1Cl)C1(CC(c3ccccc3Cl)O2)CC(C)(C)NC(=S)N1 (stereo not given) | - | - | 44.7 | - | -
COc1ccc(CC(=O)N/N=C/c2ccc(-c3cccc(C(=O)O)c3)o2)cc1OC | 74.7 | - | - | - | -
COc1ccc(Nc2oc(COc3ccc(OC)cc3)nc2C#N)cc1 | - | - | - | - | -
SMILES | GDH-TPI counter | Mtb betalactam | RecA splice inh | CCHF vOTU inh | FBA Mtb inh
CC(C)CN1C(=O)C[C@]2(C(=O)N(C)c3ccc(NC(=O)C(F)(F)F)cc32)C1c1ccccc1 (stereo not given in full) | . | . | . | - | .
COc1cc(/C=C2\SC(=O)N(CCNC(=O)c3c(C)noc3C)C2=O)cc(OC)c1OC | 30.7 | - | . | - | -
COC(=O)CNC(=O)CSc1nc2sc(-c3ccccc3)cc2c(=O)n1-c1ccccc1 | 47 | - | - | - | -
Cc1ccc(-c2cn3cccnc3n2)cc1NC(=O)c1ccc(Br)o1 | 41 | - | - | - | +
Cc1ccc(-n2ccc(=O)c(C(=O)Nc3ccc(S(=O)(=O)Nc4nccc(C)n4)cc3)n2)cc1 | 35 | - | - | - | -
Cn1c(O)c(C=NC2CCN(Cc3ccccc3)CC2)c(=O)[nH]c1=O | - | - | - | - | -
O=C(c1cc2c(s1)-c1ccccc1OC2)N1CCCC1 | - | - | - | - | +
CCCCN(CC)C(=O)c1cc2c(=O)[nH]c3ccc(C)cc3c2s1 | - | - | - | - | -
CCOC(=O)CCc1c(C)c2ccc3c(c2oc1=O)CN(CCCO)CO3 | - | - | - | - | +
c1ccc(-c2nc(N3CCCCCC3)nc(-n3ccnc3)n2)cc1 | - | - | 46 | - | -
CCOc1ccc2c(CC)cc(=O)oc2c1OCC | - | - | - | - | -
O=C(c1cccc(C(F)(F)F)c1)N1CC[C@H]2[C@H](CCCN2Cc2ccccc2)C1 | . | . | . | - | .
Clc1ccc(CN2CCN(N=Cc3c4ccccc4cc4ccccc34)CC2)cc1 | . | . | . | - | .
Cc1ccc(C(=O)N/N=C\c2ccc(Br)o2)o1 | 58 | - | - | - | -
CC(C)(C)OC(=O)NCCc1ccccc1/C=C/S(=O)(=O)NC1CCCC1 | . | . | . | - | .
CC(C)C[C@H](NC(=O)c1nccs1)C(=O)N1CCC[C@H]1C(=O)NCc1ccccc1 | . | . | . | - | .
C#CCN(C[C@H]1[C@H](OC(=O)Nc2cccs2)[C@H](OC(=O)Nc2cccs2)CN(C(=O)OC(C)C)N1C(=O)OC(C)C)S(=O)(=O)c1ccc(C)cc1 | . | . | . | - | .
CC(=O)N1c2ccccc2-c2nc3ccccc3n2C1C (stereo not given) | - | - | - | - | -
CCOC(=O)CC1(C)c2nc(NC(C)=O)sc2Cc2sc(NC(C)=O)nc21 | . | . | . | - | 160.8
COc1ccc(C(=O)N/N=C(\C)c2ccc3c(c2)C2C=CCC2C(c2ccccc2)N3)cc1 (stereo not given) | - | - | . | . | -
O=C(CCCN1C(=O)/C(=C\c2cccs2)SC1=S)Nc1ccc(C(=O)O)cc1 | - | - | - | - | -
Cc1cccn2c(=O)c3cc(C(=O)NCCC4=CCCCC4)n(C)c3nc12 | - | - | - | - | -
Cc1cc2[nH]c(=O)c(=O)[nH]c2cc1S(=O)(=O)NC1CCCCC1C (stereo not given) | - | - | - | . | 31.7
CC(C)N(C(N)=NC(=O)OCc1ccccc1)C(C)C | . | . | . | - | .
O=C1CC2(CCCCC2)Oc2ccc(Cl)cc21 | - | - | - | - | -
SMILES | GDH-TPI counter | Mtb betalactam | RecA splice inh | CCHF vOTU inh | FBA Mtb inh
Cc1cc(OCC(=O)OC(C)C)c2c3c(c(=O)oc2c1)CCCC3 | - | - | - | - | -
CCOC(=O)N1CCN(C(=O)C[C@H]2C[C@@]3(C(=O)OC)C(=C[C@H](COCc4ccccc4)O[C@@H]3C)N(Cc3cccc4ccccc34)C2=O)CC1 | . | . | . | - | .
CCNC(=S)N1CCc2cc(OC)c(OC)cc2C1COc1ccc(OC)cc1 (stereo not given) | - | - | - | - | -
CSc1nc2c([nH]1)c(=S)n(C)c(=O)n2C | 34.5 | . | . | - | -
CC1(C)CC(=O)C2=C(C1)c1c(ccc3ccccc13)NC2c1ccc(C(=O)O)cc1 (stereo not given) | - | - | - | - | +
O=C(CSc1nnc(CNC(=O)c2c(F)cccc2Cl)o1)Nc1ccc2c(c1)OCO2 | - | - | - | - | 95
O=C(O)Cc1ccc(Nc2cnn(C34CC5CC(CC(CC(=O)O)(C5)C3)C4)c(=O)c2Cl)cc1 | 50.6 | - | - | - | -
O=C(/C=C(\Nc1cccc(Cl)c1F)c1ccccc1)c1ccccc1 | . | . | . | - | .
COc1cccc(C(=O)COc2ccc3c(C)c(Cc4ccccc4)c(=O)oc3c2)c1 | - | - | - | - | -

Screening results from PubChem BioAssay.
